Hit rate of the full screen: of about 48,000 compounds, about 13,000 (27%) showed an effect of 50% or more. Some of the results follow.
Test system: Wolbachia pipientis
Experiment: Anti-Wolbachia Cell-Based Screen
Type: functional
Parameters: scale not given: in the data most compounds retested in dose-response had high values
Conditions: 5 µM

Structure (SMILES)	Percent Effect [%]
O=C(O)C(F)(F)F.O=C(c1ccco1)N1C[C@@H]2[C@@H](C1)OCC(=O)N2Cc1cccnc1	-32.49
Cc1cc(=O)[nH]c(-n2nc(C)c(CCC(=O)NCc3ccco3)c2C)n1	133
CC(NCc1ccco1)c1nnc2n1CCCC2 (configuration not stated)	-19.1
Brc1ccc(NCCCOC2CCOCC2)nc1	3.889
CC(C)Oc1ccc(CNC(=O)C2CCC(=O)N2)cn1 (configuration not stated)	3.42
O=C(CCSc1ccc(F)cc1)NS(=O)(=O)c1ccc2c(c1)OCCO2	5.18
O=C(Cn1cnc(NC(=O)c2ccccn2)n1)NCc1ccccc1	11.88
CCN1CCCC(C)(C(=O)NCCCc2nc(C)cs2)C1 (configuration not stated)	-10.41
COc1ccccc1OC1CN(C(=O)CN(C)Cc2ccncc2)C1	-7.187
CCC(=O)NCc1cc(Br)ccc1OC(F)F	-1.176
Cc1ccccc1C(=O)NC[C@@H]1CCN(C(=O)CN2CCCC2)C[C@H]1O	2.188
CN(C)CCNC(=O)c1cc2n(n1)CCN(C(=O)c1ccc[nH]1)C2	-27.47
CCN(Cc1noc(C)n1)C(=O)C(c1ccccc1C)N(C)C (configuration not stated)	20.53
COCc1cnc2n1CCN(C(=O)C1=CCCCC1)C2C (configuration not stated)	2.775
N#Cc1ccccc1C(=O)NCCC1CN(Cc2ccco2)CCO1 (configuration not stated)	86.72
COc1cc(C(=O)NCCc2ccccc2OC)on1	0.865
Cc1cc(-c2cc(C3CCOC3)c(C#N)c(N)n2)ccc1Cl (configuration not stated)	25.02
CCCN1CCN(Cc2cccc(OCC(N)=O)c2)[C@H]2CS(=O)(=O)C[C@H]21	-4.749
Cc1c[nH]nc1C1CCCN(C(=O)c2c(C)noc2C)C1 (configuration not stated)	107
CCOCCN1CCC(c2cnccn2)CC1	103.5
O=C(Cc1cccc(O)c1)NC1CCN(c2cccc(Cl)c2)C1 (configuration not stated)	1.358
CS(=O)(=O)N1CCCCCC1C1CCN(c2ncccc2C#N)CC1 (configuration not stated)	-0.7273
CN(Cc1cc2n(n1)CCNC2)Cc1noc(C2CCC2)n1	-1.079

Structure (SMILES)	Percent Effect [%]
Cc1cn2c(n1)CCC(NC(=O)CCCn1cncn1)C2 (configuration not stated)	102.3
CN(Cc1cccnc1)[C@@H]1CN(c2ncc(F)cn2)[C@@H]2CCCO[C@H]12	115.7
CSCCC(NC(N)=O)C(=O)NCc1c(C)nn(-c2ccccc2)c1C (configuration not stated)	-8.181
c1ccc(C2(NCC3CNc4ccnn4C3)CCC2)cc1 (configuration not stated)	81.61
O=C(CC1CCCO1)Nc1ccc2c(ccn2CCN2CCOCC2)c1 (configuration not stated)	-5.067
Cc1nc(O)c2nnn(C[C@H]3CCCN3C(=O)CCC3CCCC3)c2n1	2.096
CN1CC[C@H](c2nnc(-c3cncn3C)o2)C1	-6.33
Cc1cccc(COC[C@@H]2CC[C@H]3[C@H](CCN3Cc3ccco3)O2)n1.O=C(O)C(F)(F)F.O=C(O)C(F)(F)F	-8.217
Cc1cc(CN(Cc2ccccc2)C(C)CN2CCOCC2)no1 (configuration not stated)	-1.705
Cn1cc(C2=NOC(C(=O)NC3(c4ccccc4)CCCC3)C2)cn1 (configuration not stated)	117.7
COc1cccc(CN2CCc3nc(C(N)=O)sc3CC2)c1.O=C(O)C(F)(F)F	8.884
CCc1nc(CNc2ccc(C(=O)N3CCSCC3)cc2C)no1	92.2
CCN(CC)C(=O)c1cc(Br)cc(S(=O)(=O)N2CCOCC2)c1F	-12.93
Cc1ccc(CSc2ncc(Br)c(C(=O)O)n2)cc1	104.9
O=C1CC(c2ccc(F)c(F)c2)c2snc(C(=O)O)c2N1 (configuration not stated)	8.498
Cc1nnc(SCCCNC(=O)Cc2ccc3c(c2)OCO3)s1	-3.831
Cc1cnn(C2CN(CC(O)c3ccc(F)cc3)C2)c1 (configuration not stated)	3.544
CCn1c(CN2CCCC2)nnc1C1CCN(Cc2cc(C)no2)CC1	-0.1861
COCc1nc(C(=O)N2CCCC2Cn2cc(C)cn2)cs1 (configuration not stated)	115.1
CC(C)N1c2sc(-c3ccccc3)nc2CC1C(=O)NCCCO (configuration not stated)	3.342
CC(=O)Nc1ccc(Cl)c(C(=O)N(C)C(C)c2nccs2)c1 (configuration not stated)	18.16
Cc1ccc(NS(C)(=O)=O)c(C(=O)NCCC(=O)NC(C)C)c1	-8.186
O=C(NCc1ccco1)[C@@]12CCO[C@@H]1CCN(CCN1CCCC1)C2	-0.5732

Structure (SMILES)	Percent Effect [%]
CNC(=O)NCCc1csc2ccccc12	-2.127
COCC(NC(=O)c1ccoc1)c1ccc(C)o1 (configuration not stated)	-2.661
CS(=O)(=O)N1CCCC12CCN(Cc1ccoc1)CC2	99.65
CC(C)OCCCNC(=O)CS(=O)(=O)Cc1ccc(C(C)(C)C)cc1	103.7
CCn1cc(Br)c(C(=O)NCc2cccnc2)n1	4.447
CC(C)(CNC(=O)C(C)(C)Oc1ccc2c(c1)CCCC2=O)C(N)=O	-6.308
CN(C)S(=O)(=O)N1CCCC(c2cccc(Cc3ccccc3)n2)C1 (configuration not stated)	7.511
Cc1ccc(C(=O)N2C[C@@H]3CN(S(C)(=O)=O)CCO[C@@H]3C2)s1	-10.28
COc1ccc(-c2cc(CNc3ncnc4c3CCNCC4)no2)cc1	113.1
C=C(C)CN(CC)C(=O)c1cc(Cl)ccc1NS(C)(=O)=O	-12.97
CC(C)(C)c1coc([C@@H]2COCCN2Cc2ccccc2)n1	-6.681
COCCOCC(=O)NC(C#N)c1cc(Cl)cc(Cl)c1 (configuration not stated)	-3.504
Cc1ccc(N2CCC(c3[nH]ncc3Cc3ccccc3)CC2)nn1	27.05
Cc1occc1C(=O)N1CCC2(CCCN(Cc3cccs3)C2)C1.O=C(O)C(F)(F)F (configuration not stated)	-3.04
O=S(=O)(c1ccc2c(c1)OCCO2)N1CCc2ccccc2C1	119.9
Cc1occc1C(=O)N1CC[C@@H](N2CCOCC2)[C@@H]1Cc1ccccc1	5.558
CN1CCOC(CN(C(=O)Cc2ccccc2F)c2nccs2)C1 (configuration not stated)	-6.62
O=C(Cn1cc(Cl)cn1)NCCN1CCC(O)(c2ccc(F)cc2)CC1	66.04
Cc1ccc(-n2cc(S(=O)(=O)Nc3cccc(C(=O)O)c3C)cn2)cc1	125.3
CC(C)COc1cncc(NCCc2nnc3ccccn23)n1	6.284
CC(C)Cc1nc(CN2CCC3(CCCO3)CCC2=O)no1 (configuration not stated)	-10.71
